The source of these data is PubChem BioAssay (NCI).

Among the test systems are SR leukemia; OVCAR-8 ovarian; OVCAR-5 ovarian; OVCAR-4 ovarian; SK-OV-3 ovarian; IGROV1 ovarian; OVCAR-3 ovarian; HS 578T breast; NCI/ADR-RES ovarian.
Holding throughout (assay): NCI-60 one-dose screen, 48 h (100 = growth as untreated, 0 = no growth, -100 = all killed)
What all share (conditions): 10 µM

Each structure is given as a SMILES string. About 83,000 compounds went through this panel and 20% of them were active in at least one assay; those are over-represented in the sample as a whole.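 Growth was measured after 48 h exposure to one concentration of compound in 96-well plates. Values under 10 count as active.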 A number with no mark means an inactive call. The source made the active and inactive calls.

Regarding `Cc1c2c[n+](C(C)C)ccc2c(C)c2c1[nH]c1ccccc12`, the growth was 20.8% in the assay with SR leukemia; 15.9% in the assay on OVCAR-8 ovarian; 55.7% in the assay with OVCAR-5 ovarian; 13.8% in the assay on OVCAR-4 ovarian; -1.05% (active) in the assay with SK-OV-3 ovarian; 41.2% in the assay on IGROV1 ovarian. Moreover, the growth is 9.41% (active) in the assay on OVCAR-3 ovarian, 22.8% with HS 578T breast and 97.9% in the assay on NCI/ADR-RES ovarian.
For the compound `COc1cc(C2CC(c3ccc4c(c3)OCO4)=NN2c2ccccc2)cc(OC)c1OC` (stereo unspecified), the growth was 71.9% in the assay with SR leukemia; 99.3% in the assay with OVCAR-8 ovarian; 107% with SK-OV-3 ovarian; 89.8% in the assay on OVCAR-3 ovarian; 93.6% in the assay with HS 578T breast; 77.7% in the assay on NCI/ADR-RES ovarian.
Consider `COc1ccc(C(=O)c2ccccc2CN2C(=O)c3ccccc3C2=O)cc1`, for which the growth with SR leukemia was 91.8%; with OVCAR-8 ovarian it was 97%; in the assay with OVCAR-5 ovarian it was 109%; in the assay on OVCAR-4 ovarian, 105%; in the assay with IGROV1 ovarian it was 101%; in the assay on HS 578T breast, 105%. The growth in the assay with NCI/ADR-RES ovarian was 95.5%.
As for `CCCCN(CCCC)C(=O)[C@H](CC)[C@@H]1CC[C@@H](C)[C@@H]([C@H](C)[C@@H](O)[C@@H](C)C(=O)[C@H](CC)C2O[C@]3(C=CC(=O)[C@]4(CC[C@@](C)([C@H]5CC[C@](O)(CC)[C@H](C)O5)O4)O3)[C@H](C)C[C@@H]2C)O1` (stereo partly specified), the growth with SR leukemia was 75.1%; with OVCAR-8 ovarian, 34.7%; in the assay with OVCAR-5 ovarian, 39.4%; in the assay with OVCAR-4 ovarian, 42.7%; with SK-OV-3 ovarian, 51.9%; in the assay with IGROV1 ovarian it was 59.3%. Besides, the growth was 31.5% in the assay on OVCAR-3 ovarian, 43.1% with HS 578T breast and 78.2% in the assay with NCI/ADR-RES ovarian.
